In publication PMC4336329 (PLoS ONE, 2015):
In all, about 310,000 compounds went through this assay and about 2,200 (0.71%) showed an effect of 50% or more. Effects have a minus sign here. For the sample, strong results were picked, then their nearest neighbours and some compounds at random.

Each compound was assayed against human ether-à-go-go-related gene (hERG) potassium channel (human, UniProt Q12809) (assay: primary screen, population patch clamp on CHO cells stably expressing hERG; higher = less effect of the substance).
Sequence of human ether-à-go-go-related gene (hERG) potassium channel (Q12809 whole entry, looked up): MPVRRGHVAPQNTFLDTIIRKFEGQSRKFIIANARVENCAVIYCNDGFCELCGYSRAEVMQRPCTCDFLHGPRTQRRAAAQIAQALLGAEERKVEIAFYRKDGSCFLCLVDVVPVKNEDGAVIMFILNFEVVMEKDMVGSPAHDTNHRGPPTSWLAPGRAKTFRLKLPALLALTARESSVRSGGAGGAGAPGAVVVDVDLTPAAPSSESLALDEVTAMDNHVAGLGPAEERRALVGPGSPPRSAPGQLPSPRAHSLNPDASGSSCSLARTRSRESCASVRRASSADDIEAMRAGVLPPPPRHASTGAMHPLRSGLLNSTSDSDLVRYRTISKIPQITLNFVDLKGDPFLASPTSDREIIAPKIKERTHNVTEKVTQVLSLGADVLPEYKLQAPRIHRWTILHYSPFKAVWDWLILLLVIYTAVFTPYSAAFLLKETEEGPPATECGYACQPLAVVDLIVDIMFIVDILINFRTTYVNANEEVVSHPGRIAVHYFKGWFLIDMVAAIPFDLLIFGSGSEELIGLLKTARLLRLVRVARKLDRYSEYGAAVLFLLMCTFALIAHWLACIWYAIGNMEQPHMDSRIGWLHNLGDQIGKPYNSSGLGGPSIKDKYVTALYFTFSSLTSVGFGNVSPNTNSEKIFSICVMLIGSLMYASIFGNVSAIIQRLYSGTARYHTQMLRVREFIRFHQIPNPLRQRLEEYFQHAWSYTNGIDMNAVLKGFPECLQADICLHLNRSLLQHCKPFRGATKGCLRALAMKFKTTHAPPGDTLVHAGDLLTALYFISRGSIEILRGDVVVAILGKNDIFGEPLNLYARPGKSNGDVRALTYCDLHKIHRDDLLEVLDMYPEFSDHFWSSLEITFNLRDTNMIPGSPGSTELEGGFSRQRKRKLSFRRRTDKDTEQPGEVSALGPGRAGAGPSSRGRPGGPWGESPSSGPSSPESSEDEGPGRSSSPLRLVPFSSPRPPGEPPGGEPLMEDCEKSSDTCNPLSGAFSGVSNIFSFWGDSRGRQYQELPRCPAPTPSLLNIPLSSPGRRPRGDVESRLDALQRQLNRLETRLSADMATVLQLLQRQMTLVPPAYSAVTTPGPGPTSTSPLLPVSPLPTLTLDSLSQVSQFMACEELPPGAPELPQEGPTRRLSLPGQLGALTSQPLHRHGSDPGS

SMILES | hERG current change (%, negative = inhibition) at 1uM [%]
O=C(c1ccco1)N1CCN(c2ccnc3cc(Cl)ccc23)CC1 | -63.6
COc1ccccc1N1CCN(C(=O)CCN2C(=O)c3cccc4cccc(c34)C2=O)CC1 | 9.15
C=CCc1ccc(OCC(O)CN2CCCCC2)c(OC)c1 (stereo not drawn) | -16.5
Cc1ccc(NC(=O)CSc2nnc(Cn3cnc4ccccc43)o2)c(C)c1 | 20.5
CCOc1ccc(OCC(=O)OCC(=O)N(CC(C)C)c2c(N)n(Cc3ccccc3)c(=O)[nH]c2=O)cc1 | 5.08
Cc1cc(N2CCCC2)ccc1C=C(C#N)C#N | 1.28
COc1ccc(CN2CCN(Cc3cccc4nonc34)CC2CCO)c(C)c1C (stereo not drawn) | -7.13
CCOC(=O)C1CCN(S(=O)(=O)c2ccc3oc(=O)ccc3c2)CC1 | -78.2
Cc1cccn2c(=O)c3cc(C(=O)NCc4ccco4)c(=N)n(CCc4ccccc4)c3nc12 | -82.2
CC1CCCN(CCCNC(=O)c2nn(C)c3c2CSc2ccccc2-3)C1 (stereo not drawn) | -66.2
COc1ccc(C(=O)C2CCCN(Cc3cccc4c3OCO4)C2)cc1OC (stereo not drawn) | -29.3
Cc1sc2nc[nH]c(=O)c2c1-c1ccc(F)cc1 | 17.2
CCN1CCN(c2ccc(S(=O)(=O)N3CCCCC3)cc2NC(=O)c2ccc(C)o2)CC1 | -62.4
COc1ccc(C[C@H]2CN3C(=NC[C@@H]3Cc3ccccc3)N2CCNC(=O)c2ccc(C)c(Br)c2)cc1 | -16.7
CCn1c(SCC(=O)Nc2cc(NC(C)=O)ccc2OC)nnc1-c1cccnc1 | 7.42
O=C(O)C(=O)O.OC(COC(c1ccc(F)cc1)c1ccc(F)cc1)CN1CCCC1 (stereo not drawn) | -62
OCCC1CN(Cc2ccc(Oc3ncccn3)cc2)CCN1Cc1ccc(F)c(F)c1 (stereo not drawn) | 8.89
CCCCCOc1ccc(C(C)(O)C(CN2CCOCC2)c2ccccc2)cc1 (stereo not drawn) | -3.26
CCOC(=O)N1CCN(c2ccnc3cc(Cl)ccc23)CC1 | -36.7
Cc1ccc(OC(=O)c2ccccc2C(=O)OCC(F)(F)C(F)F)cc1 | 14
O=C(c1cc(-c2ccc(Cl)cc2)n(-c2ccc(Cl)cc2Cl)n1)N1CCOCC1 | -40.7
CN(C)C(=S)NC(=NCc1ccc([N+](=O)[O-])cc1)c1ccccc1 | -60.3
c1ccc(CCn2c(SCc3ccccc3)nnc2-c2ccncc2)cc1 | -12.4
O=C(Cc1ccccc1)N1CCN(S(=O)(=O)c2ccc([N+](=O)[O-])cc2)CC1 | -24.6

SMILES | hERG current change (%, negative = inhibition) at 1uM [%]
Cc1nnsc1C(=O)Nc1ccc(S(=O)(=O)N2CCCCC2C)cc1 (stereo not drawn) | 12.5
O=C(Nc1ccc(Cl)cc1)Nc1nnc(Cc2ccc([N+](=O)[O-])cc2)s1 | 13.9
C=C1CC(C)OC(c2ccccc2OCC(O)CN2CCCCC2)C1 (stereo not drawn) | -63.3
Br.COc1ccc(C(=O)CN2CCCCC2)cc1 | 13.9
O=C1N=C2SCCN2/C1=C\c1ccccc1Cl | 5.64
C=CCNC(=S)N1CCN(c2ccc([N+](=O)[O-])cc2)CC1 | -52.1
Cc1cccc(N2CCN(C(=O)c3ccc4nc(N5CCCCC5)sc4c3)CC2)c1C | 8.76
COc1ccc(S(=O)(=O)N2CCN(C)CC2)c2ccccc12 | 9.59
CC(C)CCN(C(=S)Nc1cccc(C(F)(F)F)c1)C(C)c1ccccn1 (stereo not drawn) | 10.7
COc1cccc(C2=CC(c3cc(OC)ccc3OC)n3nnnc3N2)c1 (stereo not drawn) | 15.2
Cc1ccccc1-n1nnnc1SCC(=O)NCC1(N2CCOCC2)CCCCC1 | 6.3
Cc1ccc(OCC(O)CN2CCc3ccccc3C2)c(C)c1.Cl (stereo not drawn) | -42.6
COCCNC(=O)c1ccccc1NC(=O)c1ccccc1N(C)S(=O)(=O)c1ccc(C)cc1 | 8.36
Fc1ccc(-c2[nH]ncc2CN2CCN(c3ccc(F)cc3)CC2)cc1 | -0.0709
CC(Oc1ccccc1)C(=O)N=C1SC2CS(=O)(=O)CC2N1CCc1ccccc1 (stereo not drawn) | 8.75
COc1ccc(CN(CC(=O)NC2CCCCC2)C(=O)CCCC(=O)Nc2ccccn2)cc1 | 9.4
Cl.Nc1cc(F)ccc1N1CCCCCC1 | 12.7
Oc1[nH]c2ccc(Br)cc2c1N=NC(=S)N1CCOCC1 | 17.6
CCCCCCNC(=O)CC(NS(=O)(=O)c1ccc(NC(C)=O)cc1)C(C)C (stereo not drawn) | -0.978
C=CCOc1ccccc1CN1CCSCC1 | -1.02
Cc1ccc(S(=O)(=O)N2CCN(S(=O)(=O)c3ccc(C)cc3)C2c2ccccc2)cc1 | 3.23
COc1ccccc1N1CCN(C(=O)c2cc(=O)c3cc(C)ccc3o2)CC1 | -8.99
CCCn1nnnc1NCc1ccc(N2CCCC2)cc1 | -1.22
COc1ccc(N=C(C)C2=C(O)COC2=O)cc1 | 4.93
